# Columns and labels:
# [1] = target: Mitogen-activated protein kinase 3 (Homo sapiens) (UniProt P27361); conditions: at 1 µM;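 further: values are mean percent inhibition of MAPK3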
# [2] = target: SRSF protein kinase 3 (Homo sapiens) (UniProt Q9UPE1); conditions: at 0.1 µM
# [3] = target: SRSF protein kinase 3 (Homo sapiens) (UniProt Q9UPE1); conditions: at 1 µM
# [4] = target: Mitogen-activated protein kinase 14 (Homo sapiens) (UniProt Q16539); conditions: at 0.1 µM
# [5] = target: Mitogen-activated protein kinase 14 (Homo sapiens) (UniProt Q16539); conditions: at 1 µM
# [6] = target: Mitogen-activated protein kinase 11 (Homo sapiens) (UniProt Q15759); conditions: at 0.1 µM
# [7] = target: Mitogen-activated protein kinase 11 (Homo sapiens) (UniProt Q15759); conditions: at 1 µM
# [8] = target: T1, Mitogen-activated protein kinase 13 (Homo sapiens) (UniProt O15264); conditions: at 0.1 µM
# T1 sequence (whole entry): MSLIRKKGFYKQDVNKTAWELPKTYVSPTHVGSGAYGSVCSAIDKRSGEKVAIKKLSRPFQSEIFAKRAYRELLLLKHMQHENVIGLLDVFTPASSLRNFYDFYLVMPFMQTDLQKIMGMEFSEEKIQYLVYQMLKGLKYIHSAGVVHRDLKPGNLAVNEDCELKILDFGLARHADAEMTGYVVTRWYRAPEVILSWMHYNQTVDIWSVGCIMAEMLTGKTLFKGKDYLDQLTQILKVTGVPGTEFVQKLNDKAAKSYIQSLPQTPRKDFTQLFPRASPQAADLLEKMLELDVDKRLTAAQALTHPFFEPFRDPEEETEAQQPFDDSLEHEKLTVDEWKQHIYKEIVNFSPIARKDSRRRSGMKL
# [9] = target: T1, Mitogen-activated protein kinase 13 (Homo sapiens); conditions: at 1 µM
# [10] = target: T2, Mitogen-activated protein kinase 12 (Homo sapiens) (UniProt P53778); conditions: at 0.1 µM
# T2 sequence (whole entry): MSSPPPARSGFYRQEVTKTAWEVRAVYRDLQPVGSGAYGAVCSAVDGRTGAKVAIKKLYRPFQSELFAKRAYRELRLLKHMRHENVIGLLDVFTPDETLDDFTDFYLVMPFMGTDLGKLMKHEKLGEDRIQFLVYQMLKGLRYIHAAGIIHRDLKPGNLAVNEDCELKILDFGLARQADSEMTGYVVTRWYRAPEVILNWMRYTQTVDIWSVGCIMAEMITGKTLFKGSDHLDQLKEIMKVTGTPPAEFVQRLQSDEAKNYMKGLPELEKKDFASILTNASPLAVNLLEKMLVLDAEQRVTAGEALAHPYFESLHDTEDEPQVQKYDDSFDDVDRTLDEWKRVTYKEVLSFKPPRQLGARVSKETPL
# [11] = target: T2, Mitogen-activated protein kinase 12 (Homo sapiens); conditions: at 1 µM
# [12] = target: SRSF protein kinase 1 (Homo sapiens) (UniProt Q96SB4); conditions: at 0.1 µM
# [13] = target: SRSF protein kinase 1 (Homo sapiens) (UniProt Q96SB4); conditions: at 1 µM
# [14] = target: Phosphatidylinositol 4,5-bisphosphate 3-kinase catalytic subunit alpha isoform (Homo sapiens) (UniProt P42336); conditions: at 0.1 µM
# [15] = target: Phosphatidylinositol 4,5-bisphosphate 3-kinase catalytic subunit alpha isoform (Homo sapiens) (UniProt P42336); conditions: at 1 µM
# [16] = target: T3, Phosphatidylinositol 4,5-bisphosphate 3-kinase catalytic subunit delta isoform (Homo sapiens) (UniProt O00329); conditions: at 0.1 µM
# T3 sequence (whole entry): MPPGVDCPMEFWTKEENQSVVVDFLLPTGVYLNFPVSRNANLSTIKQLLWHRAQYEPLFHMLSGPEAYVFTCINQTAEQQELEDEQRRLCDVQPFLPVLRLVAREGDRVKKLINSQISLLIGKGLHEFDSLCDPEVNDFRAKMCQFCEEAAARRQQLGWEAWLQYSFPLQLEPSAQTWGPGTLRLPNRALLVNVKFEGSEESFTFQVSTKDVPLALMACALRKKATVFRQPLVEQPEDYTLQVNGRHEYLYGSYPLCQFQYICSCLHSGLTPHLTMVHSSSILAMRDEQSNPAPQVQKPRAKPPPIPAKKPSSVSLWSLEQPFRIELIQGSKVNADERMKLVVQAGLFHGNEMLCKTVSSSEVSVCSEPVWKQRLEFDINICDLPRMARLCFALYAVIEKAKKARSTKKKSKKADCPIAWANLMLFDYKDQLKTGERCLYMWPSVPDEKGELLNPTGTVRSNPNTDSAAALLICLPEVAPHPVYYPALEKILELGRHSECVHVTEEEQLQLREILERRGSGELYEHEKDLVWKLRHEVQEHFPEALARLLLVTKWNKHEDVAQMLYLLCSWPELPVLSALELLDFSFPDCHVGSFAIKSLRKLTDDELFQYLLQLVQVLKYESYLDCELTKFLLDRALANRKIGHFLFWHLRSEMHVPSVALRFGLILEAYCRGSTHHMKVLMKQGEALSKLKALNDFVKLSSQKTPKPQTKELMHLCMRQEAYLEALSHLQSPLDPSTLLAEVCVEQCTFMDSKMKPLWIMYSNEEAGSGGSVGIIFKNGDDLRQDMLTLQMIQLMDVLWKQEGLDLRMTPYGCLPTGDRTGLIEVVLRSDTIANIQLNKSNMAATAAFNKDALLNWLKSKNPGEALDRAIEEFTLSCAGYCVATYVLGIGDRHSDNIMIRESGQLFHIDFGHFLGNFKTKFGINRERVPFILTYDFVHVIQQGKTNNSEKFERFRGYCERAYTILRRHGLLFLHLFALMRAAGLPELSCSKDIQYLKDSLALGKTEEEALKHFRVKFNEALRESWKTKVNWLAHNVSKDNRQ
# [17] = target: T3, Phosphatidylinositol 4,5-bisphosphate 3-kinase catalytic subunit delta isoform (Homo sapiens); conditions: at 1 µM
# [18] = target: Phosphatidylinositol 4-kinase beta (Homo sapiens) (UniProt Q9UBF8); conditions: at 0.1 µM
# [19] = target: Phosphatidylinositol 4-kinase beta (Homo sapiens) (UniProt Q9UBF8); conditions: at 1 µM
# [20] = target: Sphingosine kinase 1 (Homo sapiens) (UniProt Q9NYA1); conditions: at 0.1 µM;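 further: mean percent inhibition of SPHK1 activity, measured within the GSK PKIS screening panel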
# Sphingosine kinase 1 (Homo sapiens), sequence (Q9NYA1 whole entry): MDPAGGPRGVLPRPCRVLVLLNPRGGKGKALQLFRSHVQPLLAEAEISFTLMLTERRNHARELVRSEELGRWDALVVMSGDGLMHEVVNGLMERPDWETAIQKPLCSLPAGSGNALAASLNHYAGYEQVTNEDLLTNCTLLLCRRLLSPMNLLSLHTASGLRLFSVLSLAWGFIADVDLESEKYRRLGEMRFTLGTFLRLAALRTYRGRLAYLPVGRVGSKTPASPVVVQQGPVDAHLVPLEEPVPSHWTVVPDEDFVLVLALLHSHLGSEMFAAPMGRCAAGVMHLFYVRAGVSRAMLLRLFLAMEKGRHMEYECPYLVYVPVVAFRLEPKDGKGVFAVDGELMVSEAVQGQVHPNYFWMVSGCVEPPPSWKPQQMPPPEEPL
# SRSF protein kinase 1 (Homo sapiens), sequence (Q96SB4 whole entry, canonical isoform): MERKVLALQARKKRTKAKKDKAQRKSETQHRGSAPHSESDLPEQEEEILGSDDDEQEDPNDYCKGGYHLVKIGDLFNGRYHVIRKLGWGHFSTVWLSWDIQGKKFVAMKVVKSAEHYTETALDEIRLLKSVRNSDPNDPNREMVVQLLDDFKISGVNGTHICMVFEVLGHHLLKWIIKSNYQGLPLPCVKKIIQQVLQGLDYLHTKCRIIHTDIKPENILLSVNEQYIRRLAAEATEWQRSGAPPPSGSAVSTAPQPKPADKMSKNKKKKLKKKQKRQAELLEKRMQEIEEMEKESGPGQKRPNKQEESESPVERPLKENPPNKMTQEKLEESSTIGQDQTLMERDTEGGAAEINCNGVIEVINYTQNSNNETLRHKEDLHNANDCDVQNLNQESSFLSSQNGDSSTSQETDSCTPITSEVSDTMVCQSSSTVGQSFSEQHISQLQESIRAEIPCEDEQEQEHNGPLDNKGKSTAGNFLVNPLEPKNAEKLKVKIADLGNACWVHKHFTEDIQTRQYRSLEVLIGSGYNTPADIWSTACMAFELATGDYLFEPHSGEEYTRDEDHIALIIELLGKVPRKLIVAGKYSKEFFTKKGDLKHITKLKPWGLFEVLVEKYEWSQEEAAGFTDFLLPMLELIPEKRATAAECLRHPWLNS
# Mitogen-activated protein kinase 14 (Homo sapiens), sequence (Q16539 whole entry): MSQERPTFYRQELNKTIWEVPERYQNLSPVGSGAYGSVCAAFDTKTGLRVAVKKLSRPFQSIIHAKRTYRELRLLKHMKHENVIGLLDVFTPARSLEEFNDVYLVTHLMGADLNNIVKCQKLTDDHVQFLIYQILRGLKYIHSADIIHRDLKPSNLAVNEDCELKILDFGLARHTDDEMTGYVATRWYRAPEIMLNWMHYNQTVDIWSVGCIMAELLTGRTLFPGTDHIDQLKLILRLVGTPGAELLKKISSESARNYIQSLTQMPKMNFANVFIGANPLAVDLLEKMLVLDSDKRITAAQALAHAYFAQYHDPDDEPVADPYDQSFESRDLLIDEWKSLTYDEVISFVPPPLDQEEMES
# Phosphatidylinositol 4,5-bisphosphate 3-kinase catalytic subunit alpha isoform (Homo sapiens), sequence (P42336 whole entry, canonical isoform): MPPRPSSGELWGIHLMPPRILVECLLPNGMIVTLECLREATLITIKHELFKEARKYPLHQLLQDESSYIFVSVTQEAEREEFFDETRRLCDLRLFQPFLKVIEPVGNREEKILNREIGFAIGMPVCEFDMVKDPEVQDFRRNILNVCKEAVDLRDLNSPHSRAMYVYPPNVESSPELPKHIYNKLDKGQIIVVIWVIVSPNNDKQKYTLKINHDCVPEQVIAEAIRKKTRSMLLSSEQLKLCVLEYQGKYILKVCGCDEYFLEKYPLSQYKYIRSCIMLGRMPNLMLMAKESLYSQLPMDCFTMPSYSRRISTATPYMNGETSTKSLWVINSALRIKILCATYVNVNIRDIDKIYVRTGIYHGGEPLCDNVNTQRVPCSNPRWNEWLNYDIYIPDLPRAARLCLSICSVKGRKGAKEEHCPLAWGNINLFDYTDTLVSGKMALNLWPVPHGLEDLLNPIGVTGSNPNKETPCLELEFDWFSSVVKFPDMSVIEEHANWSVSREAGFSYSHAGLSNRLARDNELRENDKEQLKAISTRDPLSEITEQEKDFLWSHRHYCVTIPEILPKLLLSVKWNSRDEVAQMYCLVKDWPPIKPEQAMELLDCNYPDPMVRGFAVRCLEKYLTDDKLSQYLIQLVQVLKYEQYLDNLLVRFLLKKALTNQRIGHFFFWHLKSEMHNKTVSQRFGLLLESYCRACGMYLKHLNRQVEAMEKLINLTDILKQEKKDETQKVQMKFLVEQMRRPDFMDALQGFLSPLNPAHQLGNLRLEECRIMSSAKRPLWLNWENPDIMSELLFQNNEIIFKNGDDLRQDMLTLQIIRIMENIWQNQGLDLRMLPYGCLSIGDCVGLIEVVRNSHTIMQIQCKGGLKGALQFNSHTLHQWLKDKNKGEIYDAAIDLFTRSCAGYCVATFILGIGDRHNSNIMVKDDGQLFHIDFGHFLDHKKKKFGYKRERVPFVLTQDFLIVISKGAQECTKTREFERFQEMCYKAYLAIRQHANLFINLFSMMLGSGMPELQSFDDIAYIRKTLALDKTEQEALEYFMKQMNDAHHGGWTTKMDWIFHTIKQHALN
# Mitogen-activated protein kinase 11 (Homo sapiens), sequence (Q15759 whole entry): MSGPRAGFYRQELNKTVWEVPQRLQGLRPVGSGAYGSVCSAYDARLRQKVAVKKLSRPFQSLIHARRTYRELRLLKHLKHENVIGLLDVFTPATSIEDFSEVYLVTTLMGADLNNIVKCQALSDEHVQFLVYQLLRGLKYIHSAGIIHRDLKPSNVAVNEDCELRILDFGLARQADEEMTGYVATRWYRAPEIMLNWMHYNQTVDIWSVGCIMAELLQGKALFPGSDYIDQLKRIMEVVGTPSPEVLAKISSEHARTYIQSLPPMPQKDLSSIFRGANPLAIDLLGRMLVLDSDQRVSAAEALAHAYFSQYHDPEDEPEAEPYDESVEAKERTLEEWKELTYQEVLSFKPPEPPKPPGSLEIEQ
# SRSF protein kinase 3 (Homo sapiens), sequence (Q9UPE1 whole entry): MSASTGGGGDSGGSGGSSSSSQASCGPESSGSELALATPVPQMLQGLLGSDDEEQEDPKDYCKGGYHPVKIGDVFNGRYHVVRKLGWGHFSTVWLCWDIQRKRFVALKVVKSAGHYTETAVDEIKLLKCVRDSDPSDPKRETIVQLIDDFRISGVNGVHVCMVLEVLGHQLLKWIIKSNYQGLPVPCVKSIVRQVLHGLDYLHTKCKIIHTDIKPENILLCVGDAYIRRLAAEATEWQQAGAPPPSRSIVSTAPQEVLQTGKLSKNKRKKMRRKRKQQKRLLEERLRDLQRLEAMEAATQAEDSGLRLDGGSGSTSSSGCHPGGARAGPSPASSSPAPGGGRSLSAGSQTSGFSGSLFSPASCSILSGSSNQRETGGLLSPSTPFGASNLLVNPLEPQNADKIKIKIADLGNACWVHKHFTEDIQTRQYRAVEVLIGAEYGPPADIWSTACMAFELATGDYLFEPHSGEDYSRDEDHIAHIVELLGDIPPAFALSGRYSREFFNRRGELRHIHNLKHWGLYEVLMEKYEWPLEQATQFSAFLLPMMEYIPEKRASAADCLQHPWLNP
# Phosphatidylinositol 4-kinase beta (Homo sapiens), sequence (Q9UBF8 2-816 limits assumed): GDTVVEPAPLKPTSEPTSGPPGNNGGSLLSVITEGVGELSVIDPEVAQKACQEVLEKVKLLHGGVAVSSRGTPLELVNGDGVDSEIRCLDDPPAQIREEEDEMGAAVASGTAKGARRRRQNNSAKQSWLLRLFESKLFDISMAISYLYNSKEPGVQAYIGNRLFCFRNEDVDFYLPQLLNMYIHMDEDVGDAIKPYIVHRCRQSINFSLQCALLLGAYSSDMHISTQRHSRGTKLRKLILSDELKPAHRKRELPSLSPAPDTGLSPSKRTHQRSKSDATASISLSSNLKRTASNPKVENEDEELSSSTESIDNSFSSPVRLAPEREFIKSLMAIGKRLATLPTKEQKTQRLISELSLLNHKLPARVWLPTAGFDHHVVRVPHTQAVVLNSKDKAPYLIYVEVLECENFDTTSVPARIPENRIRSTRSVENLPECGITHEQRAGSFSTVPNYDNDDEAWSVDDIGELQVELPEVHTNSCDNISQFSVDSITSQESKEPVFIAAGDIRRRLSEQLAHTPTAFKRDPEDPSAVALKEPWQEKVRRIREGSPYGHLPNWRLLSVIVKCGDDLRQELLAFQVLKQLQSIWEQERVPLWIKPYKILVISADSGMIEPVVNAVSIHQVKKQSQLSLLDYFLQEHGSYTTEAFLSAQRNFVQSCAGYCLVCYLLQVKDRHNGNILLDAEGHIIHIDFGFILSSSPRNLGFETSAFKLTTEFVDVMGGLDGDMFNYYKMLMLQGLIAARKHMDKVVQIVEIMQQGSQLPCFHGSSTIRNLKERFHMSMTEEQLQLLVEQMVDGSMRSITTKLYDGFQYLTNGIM
# Mitogen-activated protein kinase 3 (Homo sapiens), sequence (P27361 whole entry): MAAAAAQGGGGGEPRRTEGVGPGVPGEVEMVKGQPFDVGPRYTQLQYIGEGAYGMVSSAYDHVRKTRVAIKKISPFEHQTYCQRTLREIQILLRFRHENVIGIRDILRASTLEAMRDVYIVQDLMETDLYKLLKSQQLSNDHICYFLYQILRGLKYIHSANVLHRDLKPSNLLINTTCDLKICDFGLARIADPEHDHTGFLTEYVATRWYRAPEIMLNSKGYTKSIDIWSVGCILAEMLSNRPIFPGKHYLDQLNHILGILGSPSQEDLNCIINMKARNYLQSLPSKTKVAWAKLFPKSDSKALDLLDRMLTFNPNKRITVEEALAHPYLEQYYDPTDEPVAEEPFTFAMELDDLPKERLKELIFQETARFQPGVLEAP
Compound,inhibition [1],inhibition [2],inhibition [3],inhibition [4],inhibition [5],inhibition [6],inhibition [7],inhibition [8],inhibition [9],inhibition [10],inhibition [11],inhibition [12],inhibition [13],inhibition [14],inhibition [15],inhibition [16],inhibition [17],inhibition [18],inhibition [19],inhibition [20]
NC(=O)c1ccc(-c2nc(-c3ccccn3)c(-c3ccc4c(c3)OCO4)[nH]2)cc1,1.38%,-1.12%,0.34%,7.26%,15.5%,5.42%,10.6%,1.16%,2.44%,0.17%,1.74%,-2.38%,-2.03%,1.4%,-0.55%,0.37%,2.45%,-5.45%,-2.85%,3.02%
NS(=O)(=O)c1cccc(-c2ccc3c(NC(=O)C4CC4)n[nH]c3c2)c1,-0.05%,-0.57%,-6.73%,6.37%,9.34%,1.5%,5.3%,-0.02%,-0.14%,-0.74%,-1.58%,1.47%,1.47%,2.99%,3.6%,7.35%,8.71%,1.29%,-3.98%,0.58%
CC1=C(C(=O)Nc2ccc3[nH]ncc3c2)C(c2ccc(F)cc2)NC(=O)N1 (stereo not drawn),3.56%,-2.61%,-0.84%,2.74%,6.99%,2.94%,3.88%,0.78%,2.31%,0.89%,1.7%,-0.16%,-1.24%,2.51%,5.96%,2.41%,3.62%,1.44%,1.28%,1.05%
COc1cc(C)c(NC(=O)CN(C)C)cc1Nc1nc(Nc2cccc(F)c2C(N)=O)c2cc[nH]c2n1,0.63%,2.12%,7.69%,1.35%,5.59%,3.27%,3.23%,-0.43%,1.87%,0.52%,1.38%,-2.61%,-3.29%,0.75%,0.03%,0.12%,2.2%,5.07%,1.45%,–
COc1ccccc1Nc1ncc(-c2ccccc2)o1,5.55%,-1.49%,1.35%,10.4%,11%,4.31%,7.08%,5.83%,4.74%,4.14%,4.08%,-4.21%,-2.61%,5.32%,6.11%,0.95%,2.27%,-0.97%,0.94%,0%
COc1cc2ncn(-c3cc(O[C@H](C)c4ccccc4Cl)c(C(N)=O)s3)c2cc1OC,4.54%,-0.2%,8.42%,5.73%,6.35%,3.71%,4.9%,2.38%,3.77%,2.99%,3.72%,0.35%,7.77%,7.21%,36.1%,13.6%,59.9%,2.43%,-0.59%,1.83%
COc1cc2c(cc1Nc1nc(N3CCc4ccccc43)c3cc[nH]c3n1)N(C(=O)CN(C)C)CC2,1.51%,0.87%,1.46%,3.41%,3.7%,2.84%,1.85%,0.4%,2.2%,0.57%,1.21%,-1.43%,-3.76%,0.76%,2.92%,1.22%,3.33%,1.21%,2.11%,0.07%
COc1cc(C=NNc2ncnc3c2cnn3-c2ccccc2)ccc1O,1.84%,2.22%,4.19%,4.51%,10.7%,3.59%,9.09%,3.08%,7.17%,1.85%,5.79%,-0.73%,0.63%,6.59%,15.9%,8.17%,18%,-0.81%,-0.12%,-0.86%
CS(=O)(=O)CCNCc1ccc(-c2ccc3ncnc(Nc4ccc(OCc5cccc(F)c5)c(C(F)(F)F)c4)c3c2)o1,2.51%,-1.77%,-0.64%,4.28%,11.8%,3.77%,8.93%,1.37%,5.37%,1.92%,3.16%,-1.9%,-0.25%,3.86%,7.14%,2.85%,7.89%,–,-2.15%,-0.87%
Fc1cccc(COc2ccc(Nc3ncnc4cc(-c5ccc[nH]5)sc34)cc2Cl)c1,1.55%,-2.27%,-1.34%,1.24%,4.89%,0.23%,-0.16%,1.98%,2.15%,4.35%,2.1%,-1.71%,-1.58%,3.58%,10.8%,2.77%,9.44%,-8.05%,2.94%,1.48%
NCc1ccc(-c2nc(-c3ccc(Cl)c(O)c3)c(-c3ccncc3)[nH]2)cc1,0.95%,-2.12%,-2.01%,41%,77.1%,13.6%,54%,-0.52%,1.79%,-0.97%,2.04%,-1.76%,-4.18%,-0.47%,3.94%,0.9%,6.6%,-3.9%,-2.79%,2.55%
COc1ccc(-c2coc3ncnc(N)c23)cc1,2.51%,-0.31%,-3.44%,4.37%,13.4%,4.69%,7.25%,1.38%,5.26%,1.11%,2.95%,-2.53%,-4.3%,3.88%,8.12%,2.89%,11.6%,2.15%,-0.74%,-2.41%
c1cnn2ncc(-c3ccnc(Nc4ccc5c(c4)OCCO5)n3)c2c1,12%,-0.61%,1.61%,7.07%,13.3%,3.66%,9.95%,4.89%,16.3%,0.48%,6.13%,0.05%,2.88%,7.25%,30.2%,4.69%,26.1%,1.98%,9.37%,1.6%

# Source: ChEMBL document CHEMBL1961873, “Compounds: GSK PKIS; Assays: Nanosyn kinase panel” (2012)
